This note sets out measurements from PubChem BioAssay AID1789 (The Scripps Research Institute Molecular Screening Center, 2009).

A word on the inhibition: it is the change of the read-out against control, counted positive when it falls.

About 2,700 (0.93%) of roughly 290,000 compounds were called active. Shown is part of a subset that was picked to be rich in actives. Values without a mark were called inactive.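 How the source made its calls: active means inhibition above the screen-wide mean plus 3 SD, computed separately per campaign (cut at about 16% in these data); inactive means the rest.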

In this assay the test system is Heat shock protein HSP 90 (rabbit reticulocyte lysate; luciferase refolding). Put plainly: inhibitors of HSP90 chaperone activity – cell lysate, luminescence, primary screen (AID 1789).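 Further: 0% = DMSO wells and 100% = 60 µM geldanamycin wells; inhibitors lower the luminescence because luciferase stays unfolded.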 To be noted: 3 h, at 5.6 µM, hits give high values.
On to `CCCCCNC(=O)c1cccnc1SCC(=O)Nc1ccccc1OC`, for which the inhibition is 0.66%. Take `O=C(NC1=NCCS1)[C@H](Cc1ccccc1)N1C(=O)c2ccccc2C1=O`: the inhibition is 3.87%. To `CCCCN(C)CCNC(=O)C1CCCN(S(=O)(=O)c2cccc3nsnc23)C1` (stereo not drawn) belongs -6.58%; to `CCc1ccc(NC(=O)CN2CCC(C(=O)c3ccc(OC)cc3)CC2)cc1`, 0.9%. For the compound `O=C(O)CSc1c2c(nc3cc(C(=O)Nc4cccc(C(F)(F)F)c4)ccc13)CCCC2`, the inhibition is -0.05%. `Cc1c(C(=O)N(C)CCc2cnn(C)c2)oc2c(F)cccc12`: the inhibition is -3.1%.

Consider `Nc1ccc(-c2sc(N)nc2-c2ccccc2)cc1`, for which the inhibition was -4.32%.

As for `COc1ccc(S(=O)(=O)NC(C)c2ccccc2)cc1C(=O)N1CCCCC1` (stereo not drawn), the inhibition was -0.07%. Take `CCOc1cc2ccccc2cc1C(=O)Nc1ccccn1`: the inhibition was -0.82%. As for `O=C(NC1CCCC1)C(c1c(F)cccc1Cl)N(C(=O)c1csnn1)C1CC1` (stereo not drawn), the inhibition was -3.16%. For the compound `Clc1cccc(N=C2NN=C(c3ccc4c(c3)OCCO4)CS2)c1`, the inhibition is 38.8% (active). To `O=C(CSC(=S)N1CCOCC1)c1cc(Br)cc(Br)c1O` belongs -0.31%. As to `COc1cc(C(=O)N2CCN(C)CC2)cc(OC)c1OC`, the inhibition was -1.01%. For `O=C(COc1ccc2ccc(=O)oc2c1)NCC(O)c1ccccc1` (stereo not drawn), the inhibition is -3.81%.

Take `CCn1cc(/C=C(\NC(=O)c2ccc(C)cc2)C(=O)NCCN2CCOCC2)c2ccccc21`: the inhibition is 3.27%. As to `Cc1c(NC(=O)c2c([N+](=O)[O-])cnn2C)c(=O)n(-c2ccccc2)n1C`, the inhibition was 0.17%. To `COCCNc1ccc(-c2n[nH]c(=O)c3ccccc23)cc1[N+](=O)[O-]` belongs 1.55%; to `Clc1ccc2nc(CSc3ccccc3)cn2c1`, 25.5% (active); to `CSCCC(C(=O)NC1=NCCS1)N1C(=O)c2ccccc2C1=O` (stereo not drawn), 33.2% (active). `Cn1c(=O)c2c(SCC(=O)NCC3CCCO3)nc(CC(C)(C)C)nc2n(C)c1=O` (stereo not drawn): the inhibition is -3.22%. Turning to `COc1ccc(-n2nnnc2-c2nc3ccccc3s2)cc1`, the inhibition is 19.1% (active). For `Cc1n[nH]c(=O)c2c1nnn2Cc1ccc(F)cc1`, the inhibition is 0.06%. `Cc1ccc(Sc2cc(C(=O)c3ccccc3C(=O)O)ccc2[N+](=O)[O-])cc1`: the inhibition is -2.36%. In the case of `CCCS(=O)(=O)N1CCCC(C(=O)NCc2ccco2)C1` (stereo not drawn), the inhibition was -2%. `CCc1c(C)sc(NC(=O)/C=C/c2ccc3c(c2)OCO3)c1C(=O)OC`: the inhibition is -8.23%. Consider `Cc1cccc(NC(=O)/C=C/c2ccc3c(c2)OCO3)n1`, for which the inhibition was 22.8% (active).

Regarding `COc1ccc(C(=O)Nc2ccccc2C(=O)NCc2ccco2)cc1`, the inhibition is -2.57%. Turning to `COc1ccc(CCNC(=O)C(=O)NCC2OCCN2S(=O)(=O)c2ccc(OC)c(C)c2)cc1` (stereo not drawn), the inhibition was 3.33%. For `CCCCNC(=O)Nc1c(C)cc(SC#N)cc1C` the value was 36.7% (active); for `COc1ccc(C=Nc2cccc3ncccc23)cc1`, 7.77%. `COc1ccc(NC(=O)NCc2ccc3c(c2)OCO3)c(OC)c1`: the inhibition is -7.38%. Regarding `CSc1nnc2ccc(-c3ccc(C)cc3)nn12`, the inhibition was -5.22%.

As to `CN(C)c1ccc(-n2cccc2/C=C2/SC(=Nc3ccc(F)cc3)NC2=O)cc1`, the inhibition was -2.27%. For `Cc1cccc(C(=O)NCCCN(C)CCCNC(=O)c2cccc(C)c2)c1` the value was -1.31%; for `COc1ccc(NC(=O)N2CCCC2C(=O)NCc2ccccc2Cl)cc1` (stereo not drawn), -3.61%; for `CCOC(=O)CSc1nc(N2CCOCC2)c2c(c1C#N)CC(C(C)C)OC2` (stereo not drawn), 0.22%. With `Cc1nc2ccccc2nc(C)c1=NOCc1ccc(Cl)cc1Cl`, the inhibition is -1.08%. As to `O=C(c1ccc(Br)o1)N1CCN(CCOc2ccccc2)CC1`, the inhibition is -4.13%. In the case of `CCOC(=O)C1CCN(S(=O)(=O)c2c(C)noc2C)CC1`, the inhibition was -1.41%.

With `CCN(CC)S(=O)(=O)c1ccc(-c2cn3ccc(C)cc3n2)cc1`, the inhibition was 1.15%. Turning to `COc1ccc(-n2c(C)cc(C(=O)CN3C(=O)NC4(CCc5ccccc54)C3=O)c2C)cc1` (stereo not drawn), the inhibition is 2.66%.

In the case of `Cc1cccc(C(=O)N2CCCC(Nc3ccc(C(C)C)cc3)C2)n1` (stereo not drawn), the inhibition was 2.58%. On to `COc1cccc(CNS(=O)(=O)c2ccc3c(c2)CC(C)N3C(C)=O)c1` (stereo not drawn), for which the inhibition was -0.03%. Turning to `O=S(=O)(c1ccccc1)c1nc(-c2ccccc2)oc1NCCCN1CCOCC1`, the inhibition was -4.19%. Take `CCOc1cccc(/C=C/c2ccc3ccccc3n2)c1OC(C)=O`: the inhibition was 11.8%. To `COc1ccc(C(C)NC(=O)C2CCCC2)cc1` (stereo not drawn) belongs -1.94%; to `CCCc1nc2ccccc2c(C(=O)OCC(=O)c2ccc3c(c2)NC(=O)CO3)c1CC`, 10.5%. For the compound `O=C1c2ccccc2C(Nc2ccc3c(c2)OCCO3)N1Cc1ccco1` (stereo not drawn), the inhibition is 16.6% (active). To `Cc1cc(=O)oc2cc(OCC(=O)N3CCN(c4ccc(F)cc4)CC3)c(Cl)cc12` belongs 0.58%; to `Cc1cc(N2CCOCC2)nc(-c2ccc(Br)cc2)n1`, 7.23%.

In the case of `COc1cc2ccccc2cc1C(=O)Nc1nc(C)c(C(C)=O)s1`, the inhibition was 10.7%. As for `NNC(=O)c1nnn(-c2nonc2N)c1CN1CCCC1`, the inhibition was 2.68%.

`COc1cc(/C=N/NC(=O)c2ccc(N3CCCC3=O)cc2)ccc1O`: the inhibition is -0.72%. Regarding `Cc1ccc(-c2noc(CNC(=O)c3ccoc3C)n2)cc1`, the inhibition is 4.35%. On to `O=C(NC1CCCCC1)C1c2ccccc2C(=O)N1Cc1ccco1` (stereo not drawn), for which the inhibition was -0.31%. On to `COCC(=O)Nc1c(C(=O)N2CCCC2)oc2ccccc12`, for which the inhibition is -3.81%. Consider `Cc1nc(-c2ccc(NC(=O)c3cccs3)cc2)cs1`, for which the inhibition is 27.1% (active). Consider `CC(C)(C)c1ccc(C(=O)NCCn2c(N)c(C#N)c3nc4ccccc4nc32)cc1`, for which the inhibition is 2.15%.

`O=S(=O)(Cc1cc(Cl)nc(-c2cccnc2)n1)c1ccccc1`: the inhibition is -1.01%. As for `Nc1ccc(-c2nnc(-c3ccccc3)o2)cc1`, the inhibition was 20.3% (active). With `C/C(=N/NC(=O)c1ccc(Br)o1)c1ccc(C)o1`, the inhibition was 1.47%.

Consider `c1ccc(-c2noc(-c3cccs3)n2)nc1`, for which the inhibition was 21.2% (active). In the case of `COc1ccc(/C=N/Nc2ccccc2C(=O)O)cc1`, the inhibition is 24.7% (active).
